{"source": "paper PMC4336329", "about": "(PLoS ONE, 2015)", "note": "Hit rate of the full screen: of about 310,000 compounds, about 14,000 (4.5%) showed an effect of 50% or more. The effect is printed as a negative number. Many of the other results were omitted from the sample, so strong results are more common in it than they were.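 Further: peak tail current of the secondary pulse compared with the same well before compound.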", "data": [{"molecular_target": "human ether-à-go-go-related gene (hERG) potassium channel (human, UniProt Q12809)", "sequence (Q12809 whole entry, looked up)": "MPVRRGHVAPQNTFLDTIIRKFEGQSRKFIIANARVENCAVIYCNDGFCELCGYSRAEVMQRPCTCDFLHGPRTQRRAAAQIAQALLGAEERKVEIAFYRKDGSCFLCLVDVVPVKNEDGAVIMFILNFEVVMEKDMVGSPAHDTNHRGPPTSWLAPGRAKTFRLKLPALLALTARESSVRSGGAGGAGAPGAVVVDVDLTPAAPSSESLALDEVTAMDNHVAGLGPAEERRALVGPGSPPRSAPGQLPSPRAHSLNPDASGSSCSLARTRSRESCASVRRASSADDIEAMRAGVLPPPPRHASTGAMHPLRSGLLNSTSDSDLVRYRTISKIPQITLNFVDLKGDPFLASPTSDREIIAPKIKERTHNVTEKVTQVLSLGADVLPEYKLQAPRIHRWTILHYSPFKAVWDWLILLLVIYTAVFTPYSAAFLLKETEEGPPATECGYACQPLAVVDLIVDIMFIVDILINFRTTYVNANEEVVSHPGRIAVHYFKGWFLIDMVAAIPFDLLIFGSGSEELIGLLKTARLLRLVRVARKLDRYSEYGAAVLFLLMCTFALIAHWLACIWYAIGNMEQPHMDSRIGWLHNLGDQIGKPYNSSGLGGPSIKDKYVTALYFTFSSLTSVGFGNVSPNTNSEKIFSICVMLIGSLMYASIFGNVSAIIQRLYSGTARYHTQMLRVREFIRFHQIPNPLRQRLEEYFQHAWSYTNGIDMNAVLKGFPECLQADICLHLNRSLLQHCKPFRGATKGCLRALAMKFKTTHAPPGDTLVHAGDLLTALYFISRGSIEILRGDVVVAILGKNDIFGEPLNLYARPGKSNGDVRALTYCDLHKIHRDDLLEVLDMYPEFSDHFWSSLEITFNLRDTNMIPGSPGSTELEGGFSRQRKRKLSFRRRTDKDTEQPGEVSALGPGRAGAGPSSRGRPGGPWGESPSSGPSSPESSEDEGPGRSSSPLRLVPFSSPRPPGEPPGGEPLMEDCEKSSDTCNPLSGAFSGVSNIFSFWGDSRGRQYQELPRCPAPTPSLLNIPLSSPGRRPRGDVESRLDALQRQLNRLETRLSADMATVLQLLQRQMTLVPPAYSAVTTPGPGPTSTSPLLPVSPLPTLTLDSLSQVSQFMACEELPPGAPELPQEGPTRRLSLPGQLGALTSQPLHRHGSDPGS", "assay": "primary screen, population patch clamp on CHO cells stably expressing hERG; higher = less effect of the substance", "units": {"hERG current change (%, negative = inhibition) at 10uM": "%"}, "values": [{"smiles": "COc1ccccc1-c1nnc(SCC(=O)NCc2ccco2)n1N", "hERG current change (%, negative = inhibition) at 10uM": 17.2}, {"smiles": "O=C(Nc1cccc(-c2cccc(Cl)c2)c1)C1CCN(CC2CCOC2)CC1", "note": "(stereo not drawn)", "hERG current change (%, negative = inhibition) at 10uM": -77.2}, {"smiles": "CCc1cccc(C)c1NC(=O)C1C2CCC(O2)C1C(=O)O", "note": "(stereo not drawn)", "hERG current change (%, negative = inhibition) at 10uM": 18.8}, {"smiles": "CN1CCN(CCC(=O)Nc2ccccc2)CC1", "hERG current change (%, negative = inhibition) at 10uM": -5.19}, {"smiles": "CC(=O)CSc1nsc(SCC(C)=O)c1C#N", "hERG current change (%, negative = inhibition) at 10uM": 17.2}, {"smiles": "CCOC(=O)CN1C(=O)CSc2ccccc21", "hERG current change (%, negative = inhibition) at 10uM": 0.699}, {"smiles": "O=[N+]([O-])c1ccc(-c2ccccc2)c([As](=O)(O)O)c1", "hERG current change (%, negative = inhibition) at 10uM": 11.9}, {"smiles": "CCOC(=O)C1(CC2CC2)CCN(Cc2ccc(O)c(Cl)c2)CC1", "hERG current change (%, negative = inhibition) at 10uM": -41.6}, {"smiles": "CCOC(=O)c1cnc2c(Cl)cccc2c1NCCN(C)C.Cl", "hERG current change (%, negative = inhibition) at 10uM": -25.6}, {"smiles": "COc1ccccc1N(CC(O)CN1CCCC1)S(=O)(=O)c1ccccc1", "note": "(stereo not drawn)", "hERG current change (%, negative = inhibition) at 10uM": -4.48}, {"smiles": "CC(C)CCn1c(=O)c2ccccc2n2c(CN3CCCC3)nnc12", "hERG current change (%, negative = inhibition) at 10uM": -2.3}, {"smiles": "O=C(/C=C/c1ccccc1)N/C(=C/c1ccccc1)C(=O)N1CCCCC1", "hERG current change (%, negative = inhibition) at 10uM": -58.7}, {"smiles": "CCN1CCN(c2ccc(S(=O)(=O)N3CCCCC3)cc2NC(=O)c2cc3ccccc3o2)CC1", "hERG current change (%, negative = inhibition) at 10uM": -53.7}, {"smiles": "Cc1nc(N2CCN(c3ccccn3)CC2)c2c(C)c(C(=O)Nc3ccc(F)cc3F)sc2n1", "hERG current change (%, negative = inhibition) at 10uM": -57.9}, {"smiles": "Cc1ccc(C2=NN(S(C)(=O)=O)C(c3cccs3)C2)cc1", "note": "(stereo not drawn)", "hERG current change (%, negative = inhibition) at 10uM": -4.62}, {"smiles": "CC(C)CCC1(CCNC(=O)c2cccs2)CCOC(C)(C)C1", "note": "(stereo not drawn)", "hERG current change (%, negative = inhibition) at 10uM": -8.99}, {"smiles": "COc1ccc(S(=O)(=O)N(CCCN2CCCC2=O)Cc2cc3c(C)ccc(C)c3[nH]c2=O)cc1", "hERG current change (%, negative = inhibition) at 10uM": -36.1}, {"smiles": "Cc1ccc(-c2noc(-c3ccno3)n2)cc1", "hERG current change (%, negative = inhibition) at 10uM": 9.19}, {"smiles": "Cc1ccc(-c2cccc(CN3CCN(C4CCN(C(C)C)CC4)C(CCO)C3)c2)o1", "note": "(stereo not drawn)", "hERG current change (%, negative = inhibition) at 10uM": -59.4}, {"smiles": "CCc1nc(C)ccc1OCC(=O)NCCCN(C)C.O=C(O)C(=O)O", "hERG current change (%, negative = inhibition) at 10uM": 4.48}, {"smiles": "COc1ccc(Nc2c3c(nc4ccccc24)CCC3)c(OC)c1", "hERG current change (%, negative = inhibition) at 10uM": -64.7}, {"smiles": "Cn1cc(/C=C(\\NC(=O)c2ccccc2)C(=O)NCCCN2CCOCC2)c2ccccc21", "hERG current change (%, negative = inhibition) at 10uM": 3.43}, {"smiles": "O=C(CSc1nnc(CN2CCOCC2)n1-c1ccccc1)Nc1ccc(Cl)cc1", "hERG current change (%, negative = inhibition) at 10uM": -32.5}, {"smiles": "NC(=O)CC(NC(=O)Cc1ccc(Br)cc1)c1ccc(N2CCc3ccccc3C2)c([N+](=O)[O-])c1", "note": "(stereo not drawn)", "hERG current change (%, negative = inhibition) at 10uM": -2.08}, {"smiles": "CN1CCN(C(=O)/C=C/c2ccc(Cl)cc2)CC1", "hERG current change (%, negative = inhibition) at 10uM": -44.8}, {"smiles": "COc1ccc(CN2CCC(N3CC(C)OC(C)C3)CC2)c(OC)c1.O=C(O)C(=O)O", "note": "(stereo not drawn)", "hERG current change (%, negative = inhibition) at 10uM": -1.98}, {"smiles": "Cn1c(SCCOc2ccccc2Cl)nnc1-c1cccs1", "hERG current change (%, negative = inhibition) at 10uM": -35}, {"smiles": "Cc1cc(C(=O)COC(=O)CN(C)S(=O)(=O)c2ccc(Cl)cc2)c(C)n1Cc1cccs1", "hERG current change (%, negative = inhibition) at 10uM": -5.54}, {"smiles": "CC(=O)Oc1ccc(/C=N/NC(=O)CCSc2ccccc2)cc1", "hERG current change (%, negative = inhibition) at 10uM": -8.83}, {"smiles": "COc1ccc(C(=O)C2CCCN(Cc3cccn3-c3ccccn3)C2)c(C)c1", "note": "(stereo not drawn)", "hERG current change (%, negative = inhibition) at 10uM": -78.9}, {"smiles": "Cc1ccccc1OCC(O)CN1CCN(c2ccccn2)CC1.Cl", "note": "(stereo not drawn)", "hERG current change (%, negative = inhibition) at 10uM": -48.8}, {"smiles": "COc1ccc(CNC(C)C2COc3ccccc3O2)c(OC)c1.O=C(O)C(=O)O", "note": "(stereo not drawn)", "hERG current change (%, negative = inhibition) at 10uM": -63.2}, {"smiles": "C[n+]1cccc(C2C(C#N)=C(N)Oc3c2ccc2ccccc32)c1.[I-]", "note": "(stereo not drawn)", "hERG current change (%, negative = inhibition) at 10uM": 13.7}, {"smiles": "CSc1ncc(CN2CCN(C3CCCCC3)C(CCO)C2)cn1", "note": "(stereo not drawn)", "hERG current change (%, negative = inhibition) at 10uM": -16.9}, {"smiles": "O=C(c1ccc(CS(=O)Cc2ccccc2Cl)o1)N1CCN(c2ccccn2)CC1", "note": "(stereo not drawn)", "hERG current change (%, negative = inhibition) at 10uM": -5.66}, {"smiles": "CCCCC(=O)Nc1cc(Cl)ccc1C(=O)O", "hERG current change (%, negative = inhibition) at 10uM": 27.6}, {"smiles": "CCOC(=O)c1c(C)[nH]c(C)c1C(=O)COC(=O)c1cccc(S(=O)(=O)NC)c1", "hERG current change (%, negative = inhibition) at 10uM": -7.56}, {"smiles": "N#Cc1c(N)n(-c2cccc(C(=O)O)c2)c2nc3ccccc3nc12", "hERG current change (%, negative = inhibition) at 10uM": 14.6}, {"smiles": "COc1ccc(NC(=O)CC2SC(=N)N(c3ccccc3)C2=O)c(OC)c1", "note": "(stereo not drawn)", "hERG current change (%, negative = inhibition) at 10uM": 29.4}, {"smiles": "O=C(c1ccccc1)N1CCN(CCc2ccccc2)CC1", "hERG current change (%, negative = inhibition) at 10uM": -43.6}, {"smiles": "O=C(NC1CCCCC1)C(c1ccc2ncccc2c1)N(Cc1ccccc1)C(=O)c1cccs1", "note": "(stereo not drawn)", "hERG current change (%, negative = inhibition) at 10uM": -60.4}, {"smiles": "C[C@]12CC[C@H](O)C[C@H]1CC[C@@H]1C2CC[C@]2(C)[C@@H](C3=CC(=O)OC3)[C@@H](O)C[C@]12O", "note": "(stereo partly drawn)", "hERG current change (%, negative = inhibition) at 10uM": 21.1}, {"smiles": "O=C(Nc1ccccc1OC(F)F)c1cc2c(s1)CCC2", "hERG current change (%, negative = inhibition) at 10uM": -16.4}, {"smiles": "Cc1ccc2[nH]c(=O)c(CN(Cc3ccccc3)Cc3nnnn3C3CCCC3)cc2c1", "hERG current change (%, negative = inhibition) at 10uM": -6.83}, {"smiles": "Cc1cc(Cl)ccc1OCc1n[nH]c(=S)n1C1CCCCC1", "hERG current change (%, negative = inhibition) at 10uM": 21.1}, {"smiles": "COc1ccc(C/C(N)=N/OC(=O)c2cccc([N+](=O)[O-])c2)cc1", "hERG current change (%, negative = inhibition) at 10uM": -44.2}, {"smiles": "O=C(C1=C(O)C(=O)N(c2ncccn2)C1c1cccs1)c1ccco1", "note": "(stereo not drawn)", "hERG current change (%, negative = inhibition) at 10uM": 14.3}, {"smiles": "CCOc1ccc(CN2CCN(CC3CC3)CC2CCO)cc1", "note": "(stereo not drawn)", "hERG current change (%, negative = inhibition) at 10uM": -67.1}, {"smiles": "Clc1ccc(-c2nnc(NCc3ccccc3)c3ccccc23)cc1", "hERG current change (%, negative = inhibition) at 10uM": -13.3}, {"smiles": "OCC1(Cc2cccc(F)c2)CCN(Cc2ccc3cccc(F)c3n2)CC1", "hERG current change (%, negative = inhibition) at 10uM": -64.7}, {"smiles": "Cc1ccc(S(=O)(=O)N2CCCN(C(C)c3nc4ccccc4c(=O)[nH]3)CC2)cc1", "note": "(stereo not drawn)", "hERG current change (%, negative = inhibition) at 10uM": -25.6}, {"smiles": "O=C(Nc1ccc(S(=O)(=O)N2CCOCC2)cc1)c1ccco1", "hERG current change (%, negative = inhibition) at 10uM": -20.3}, {"smiles": "COc1ccc(/C=N/Nc2nnc(Cc3ccccc3)c(=O)[nH]2)cc1OC", "hERG current change (%, negative = inhibition) at 10uM": -61.4}, {"smiles": "O=C(/C=C/c1ccco1)Nc1cc(Cl)ccc1C(=O)O", "hERG current change (%, negative = inhibition) at 10uM": -10.3}, {"smiles": "CCOC(=O)c1[nH]c2cc3c(cc2c1NC(=O)CN1CCc2ccccc2C1)OCO3", "hERG current change (%, negative = inhibition) at 10uM": -0.934}, {"smiles": "CN(C)CCCCOc1ccccc1F.O=C(O)C(=O)O", "hERG current change (%, negative = inhibition) at 10uM": 14.4}, {"smiles": "COCc1cccc(C2=CC(=O)C[C@H](c3ccc(OC)cc3)C2)c1", "hERG current change (%, negative = inhibition) at 10uM": -20.7}]}]}
